# Test results taken from the supplement of paper PMC10037445.
# The full ranking holds about 2,900 compounds; the median of “NF-kB SEAP reporter activity, fold change vs agonist alone” is about 0.99, and the highest 2% start at about 2.6. The full list was thinned out, with the highest values kept by preference.
# Columns and labels:
# RAW-Dual [1] = assay: NF-kB SEAP reporter activity, fold change vs agonist alone; higher = enhanced NF-kB activity
# Method in brief: (§1)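 RAW-Dual macrophages were seeded in DMEM at 50,000 cells/well in 384-well plates, given 50 nL of library stock by pin tool, and given a PRR agonist 1 h later. Plates were held at 37 °C, 5% CO2 for 20 hours, after which supernatant was read for IRF by QuantiLuc luminescence and for NF-κB by QuantiBlue absorbance at 620 nm. Reporter activity is expressed as fold change over wells that received agonist alone. A well was called cytotoxic when IncuCyte confluency fell below 70% of agonist controls in both mask sets.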
# RAW-Dual [2] = assay: NF-kB SEAP reporter activity, fold change vs agonist alone; cytotoxicity flag (confluency mask): cytotoxic (confluency <70% of control); higher = enhanced NF-kB activity
# Method in brief: as §1
# RAW-Dual [3] = assay: NF-kB SEAP reporter activity, fold change vs agonist alone; cytotoxicity flag (confluency mask): not cytotoxic; higher = enhanced NF-kB activity
# Method in brief: as §1
# [4] = library stock concentration (final ~1000-fold dilution): 10 mM, cytotoxicity flag (confluency mask): cytotoxic (confluency <70% of control), agonist: MPLA (TLR4) […]
# [5] = agonist: ODN 1826 (TLR9) 0.5 ug/mL
# [6] = agonist: Pam2CSK4 (TLR2/6) 0.1 ug/mL
# [7] = agonist: Pam3CSK4 (TLR2/1) 0.1 ug/mL
# [8] = library stock concentration (final ~1000-fold dilution): 10 mM, cytotoxicity flag (confluency mask): not cytotoxic, agonist: Imiquimod (TLR7) […]
# [9] = library stock concentration (final ~1000-fold dilution): 10 mM, cytotoxicity flag (confluency mask): not cytotoxic, agonist: MPLA (TLR4) […]
# [10] = library stock concentration (final ~1000-fold dilution): 10 mM, cytotoxicity flag (confluency mask): cytotoxic (confluency <70% of control), agonist: Imiquimod (TLR7) […]
smiles,measurement,setting,value
O=C1Nc2ccc(Cl)cc2C(C#CC2CC2)(C(F)(F)F)O1 (configuration not stated),NF-kB SEAP reporter activity,RAW-Dual [1]; [4],0.748
O=C1Nc2ccc(Cl)cc2C(C#CC2CC2)(C(F)(F)F)O1 (configuration not stated) (library stock concentration (final ~1000-fold dilution): 10 mM),NF-kB SEAP reporter activity,RAW-Dual [2]; agonist: LPS (TLR4) 0.1 ug/mL,0.632
same,NF-kB SEAP reporter activity,RAW-Dual [2]; [5],0.547
same,NF-kB SEAP reporter activity,RAW-Dual [2]; [6],0.614
same,NF-kB SEAP reporter activity,RAW-Dual [2]; [7],0.542
CCCC(NC1CCc2cc(F)cc(F)c2C1)C(=O)Nc1cn(C(C)(C)CNCC(C)(C)C)cn1 (configuration not stated) (library stock concentration (final ~1000-fold dilution): 10 mM),NF-kB SEAP reporter activity,RAW-Dual [3]; agonist: LPS (TLR4) 0.1 ug/mL,0.636
same,NF-kB SEAP reporter activity,RAW-Dual [3]; [5],0.316
same,NF-kB SEAP reporter activity,RAW-Dual [3]; [6],0.723
same,NF-kB SEAP reporter activity,RAW-Dual [3]; [7],0.298
CCCC(NC1CCc2cc(F)cc(F)c2C1)C(=O)Nc1cn(C(C)(C)CNCC(C)(C)C)cn1 (configuration not stated),NF-kB SEAP reporter activity,RAW-Dual [1]; [8],0.373
same,NF-kB SEAP reporter activity,RAW-Dual [1]; [9],0.669
CC(=O)NC(CC(C)C)C(=O)NC(CC(C)C)C(=O)NC(C=O)CCCNC(=N)N (configuration not stated),NF-kB SEAP reporter activity,RAW-Dual [1]; [8],0.983
same,NF-kB SEAP reporter activity,RAW-Dual [1]; [9],1.09
CC(=O)NC(CC(C)C)C(=O)NC(CC(C)C)C(=O)NC(C=O)CCCNC(=N)N (configuration not stated) (library stock concentration (final ~1000-fold dilution): 10 mM),NF-kB SEAP reporter activity,RAW-Dual [3]; agonist: LPS (TLR4) 0.1 ug/mL,1.01
same,NF-kB SEAP reporter activity,RAW-Dual [3]; [5],1.02
same,NF-kB SEAP reporter activity,RAW-Dual [3]; [6],1.08
same,NF-kB SEAP reporter activity,RAW-Dual [3]; [7],1.15
CN1C2=C3N=c4ccccc4=C3CCN2C(=O)c2ccccc21,NF-kB SEAP reporter activity,RAW-Dual [1]; [8],1.62
same,NF-kB SEAP reporter activity,RAW-Dual [1]; [9],1.83
CN1C2=C3N=c4ccccc4=C3CCN2C(=O)c2ccccc21 (library stock concentration (final ~1000-fold dilution): 10 mM),NF-kB SEAP reporter activity,RAW-Dual [3]; agonist: LPS (TLR4) 0.1 ug/mL,1.05
same,NF-kB SEAP reporter activity,RAW-Dual [3]; [5],0.339
same,NF-kB SEAP reporter activity,RAW-Dual [3]; [6],0.824
same,NF-kB SEAP reporter activity,RAW-Dual [3]; [7],1.1
Cc1cc2c(C(N)=O)cccc2n1-c1nc2c(c(NCc3ccccc3)n1)COCC2,NF-kB SEAP reporter activity,RAW-Dual [1]; [10],0.297
same,NF-kB SEAP reporter activity,RAW-Dual [1]; [4],0.302
Cc1cc2c(C(N)=O)cccc2n1-c1nc2c(c(NCc3ccccc3)n1)COCC2 (library stock concentration (final ~1000-fold dilution): 10 mM),NF-kB SEAP reporter activity,RAW-Dual [2]; agonist: LPS (TLR4) 0.1 ug/mL,0.298
same,NF-kB SEAP reporter activity,RAW-Dual [2]; [5],0.325
same,NF-kB SEAP reporter activity,RAW-Dual [2]; [6],0.0795
same,NF-kB SEAP reporter activity,RAW-Dual [2]; [7],0.159
CC(C)=CCC[C@](C)(O)[C@H]1CC[C@]2(C)[C@@H]3CCC4C(C)(C)[C@@H](O)CC[C@]4(C)[C@H]3C[C@@H](O)[C@@]12C (some centres not stated) (library stock concentration (final ~1000-fold dilution): 10 mM),NF-kB SEAP reporter activity,RAW-Dual [3]; agonist: LPS (TLR4) 0.1 ug/mL,1.41
same,NF-kB SEAP reporter activity,RAW-Dual [3]; [5],0.693
same,NF-kB SEAP reporter activity,RAW-Dual [3]; [6],0.848
same,NF-kB SEAP reporter activity,RAW-Dual [3]; [7],0.882
CC(C)=CCC[C@](C)(O)[C@H]1CC[C@]2(C)[C@@H]3CCC4C(C)(C)[C@@H](O)CC[C@]4(C)[C@H]3C[C@@H](O)[C@@]12C (some centres not stated),NF-kB SEAP reporter activity,RAW-Dual [1]; [8],0.934
same,NF-kB SEAP reporter activity,RAW-Dual [1]; [9],1.14
O=c1cc(-c2ccc(O)cc2)oc2c(C3OCC(O)C(O)C3O)c(O)c(C3OC(CO)C(O)C(O)C3O)c(O)c12 (configuration not stated),NF-kB SEAP reporter activity,RAW-Dual [1]; [8],1.02
same,NF-kB SEAP reporter activity,RAW-Dual [1]; [9],1.05
O=c1cc(-c2ccc(O)cc2)oc2c(C3OCC(O)C(O)C3O)c(O)c(C3OC(CO)C(O)C(O)C3O)c(O)c12 (configuration not stated) (library stock concentration (final ~1000-fold dilution): 10 mM),NF-kB SEAP reporter activity,RAW-Dual [3]; agonist: LPS (TLR4) 0.1 ug/mL,1.45
same,NF-kB SEAP reporter activity,RAW-Dual [3]; [5],1.03
same,NF-kB SEAP reporter activity,RAW-Dual [3]; [6],1.08
same,NF-kB SEAP reporter activity,RAW-Dual [3]; [7],1.08
CCn1cc(-c2cccc(C(F)(F)F)c2)c2sc(C(=N)NC3CCS(=O)(=O)CC3)cc2c1=O,NF-kB SEAP reporter activity,RAW-Dual [1]; [10],1.33
same,NF-kB SEAP reporter activity,RAW-Dual [1]; [4],2.16
CCn1cc(-c2cccc(C(F)(F)F)c2)c2sc(C(=N)NC3CCS(=O)(=O)CC3)cc2c1=O (library stock concentration (final ~1000-fold dilution): 10 mM),NF-kB SEAP reporter activity,RAW-Dual [2]; agonist: LPS (TLR4) 0.1 ug/mL,3.13
same,NF-kB SEAP reporter activity,RAW-Dual [2]; [5],0.721
same,NF-kB SEAP reporter activity,RAW-Dual [2]; [6],1.15
same,NF-kB SEAP reporter activity,RAW-Dual [2]; [7],1.12
CCCNC(=O)C1OC1C(=O)NC(C(=O)N1CCCC1C(=O)OC)C(C)CC (configuration not stated) (library stock concentration (final ~1000-fold dilution): 10 mM),NF-kB SEAP reporter activity,RAW-Dual [3]; agonist: LPS (TLR4) 0.1 ug/mL,1.06
same,NF-kB SEAP reporter activity,RAW-Dual [3]; [5],0.881
same,NF-kB SEAP reporter activity,RAW-Dual [3]; [6],0.854
same,NF-kB SEAP reporter activity,RAW-Dual [3]; [7],0.799
CCCNC(=O)C1OC1C(=O)NC(C(=O)N1CCCC1C(=O)OC)C(C)CC (configuration not stated),NF-kB SEAP reporter activity,RAW-Dual [1]; [8],0.821
same,NF-kB SEAP reporter activity,RAW-Dual [1]; [9],1.04
Cl.NCCOCCOCCNC(=O)Cc1ccc(Nc2nc(NCc3ccc(F)cc3)nc(NCC3CCCCC3)n2)cc1 (library stock concentration (final ~1000-fold dilution): 10 mM),NF-kB SEAP reporter activity,RAW-Dual [2]; agonist: LPS (TLR4) 0.1 ug/mL,0.643
same,NF-kB SEAP reporter activity,RAW-Dual [2]; [5],0.852
same,NF-kB SEAP reporter activity,RAW-Dual [2]; [6],0.738
same,NF-kB SEAP reporter activity,RAW-Dual [2]; [7],0.911
Cl.NCCOCCOCCNC(=O)Cc1ccc(Nc2nc(NCc3ccc(F)cc3)nc(NCC3CCCCC3)n2)cc1,NF-kB SEAP reporter activity,RAW-Dual [1]; [10],1.05
same,NF-kB SEAP reporter activity,RAW-Dual [1]; [4],1.59
O=C(Nc1nccs1)C(c1cc(F)ccc1O)N1Cc2ccccc2C1=O (configuration not stated),NF-kB SEAP reporter activity,RAW-Dual [1]; [8],0.944
same,NF-kB SEAP reporter activity,RAW-Dual [1]; [9],0.982
O=C(Nc1nccs1)C(c1cc(F)ccc1O)N1Cc2ccccc2C1=O (configuration not stated) (library stock concentration (final ~1000-fold dilution): 10 mM),NF-kB SEAP reporter activity,RAW-Dual [3]; agonist: LPS (TLR4) 0.1 ug/mL,0.902
same,NF-kB SEAP reporter activity,RAW-Dual [3]; [5],0.989
same,NF-kB SEAP reporter activity,RAW-Dual [3]; [6],0.865
same,NF-kB SEAP reporter activity,RAW-Dual [3]; [7],1.02
CCOC(=O)CC(=O)O (library stock concentration (final ~1000-fold dilution): 10 mM water),NF-kB SEAP reporter activity,RAW-Dual [3]; agonist: LPS (TLR4) 0.1 ug/mL,1.31
same,NF-kB SEAP reporter activity,RAW-Dual [3]; [5],1.09
same,NF-kB SEAP reporter activity,RAW-Dual [3]; [6],1.18
same,NF-kB SEAP reporter activity,RAW-Dual [3]; [7],1.03
CCOC(=O)CC(=O)O,NF-kB SEAP reporter activity,"RAW-Dual [1]; library stock concentration (final ~1000-fold dilution): 10 mM water, cytotoxicity flag (confluency mask): not cytotoxic, agonist: Imiquimod (TLR7) […]",0.955
same,NF-kB SEAP reporter activity,"RAW-Dual [1]; library stock concentration (final ~1000-fold dilution): 10 mM water, cytotoxicity flag (confluency mask): not cytotoxic, agonist: MPLA (TLR4) […]",1
CCCCOc1cc(C(=O)NCCN(CC)CC)c2ccccc2n1.Cl,NF-kB SEAP reporter activity,RAW-Dual [1]; [8],1.57
same,NF-kB SEAP reporter activity,RAW-Dual [1]; [9],1.01
CCCCOc1cc(C(=O)NCCN(CC)CC)c2ccccc2n1.Cl (library stock concentration (final ~1000-fold dilution): 10 mM),NF-kB SEAP reporter activity,RAW-Dual [3]; agonist: LPS (TLR4) 0.1 ug/mL,0.994
same,NF-kB SEAP reporter activity,RAW-Dual [3]; [5],0.959
same,NF-kB SEAP reporter activity,RAW-Dual [3]; [6],0.866
same,NF-kB SEAP reporter activity,RAW-Dual [3]; [7],1.09
